# From article PMC11006913
# Substitutions are numbered along the chain they refer to.
# How the values were obtained:
# Test in all cases: PBM; 200 nM protein, PBS
# Details in all cases: dsDNA, one strand shown
# HOXB4 [1] = target: HOXB4 (Homo sapiens, UniProt P17483 148-234)
# HOXB9 [2] = target: HOXB9 (Homo sapiens, UniProt P17482 171-250, T197M)
# SIX6 [3] = target: T1, SIX6 (Homo sapiens, UniProt O95475 114-200, L167I)
# T1 sequence: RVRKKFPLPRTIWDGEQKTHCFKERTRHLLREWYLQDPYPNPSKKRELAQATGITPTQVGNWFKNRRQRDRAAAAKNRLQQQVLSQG
# SIX6 [4] = target: T2, SIX6 (Homo sapiens, UniProt O95475 114-200, L143V)
# T2 sequence: T1 sequence with L30V, I54L
# SIX6 [5] = target: T3, SIX6 (Homo sapiens, UniProt O95475 114-200, H141N)
# T3 sequence: T1 sequence with H28N, I54L
# SIX6 [6] = target: T4, SIX6 (Homo sapiens, UniProt O95475 114-200, T165P)
# T4 sequence: T1 sequence with T52P, I54L
# SIX6 [7] = target: T5, SIX6 (Homo sapiens, UniProt O95475 114-200, L167M)
# T5 sequence: T1 sequence with I54M
# SIX6 [8] = target: T6, SIX6 (Homo sapiens, UniProt O95475 114-200, L143M)
# T6 sequence: T1 sequence with L30M, I54L
# SIX6 [9] = target: T7, SIX6 (Homo sapiens, UniProt O95475 114-200, L143I)
# T7 sequence: T1 sequence with L30I, I54L
# SIX6 [10] = target: T8, SIX6 (Homo sapiens, UniProt O95475 114-200, T165G)
# T8 sequence: T1 sequence with T52G, I54L
# HOXB9 [11] = target: HOXB9 (Homo sapiens, UniProt P17482 171-250)
# HOXB9 (Homo sapiens, UniProt P17482 171-250), sequence (P17482 171-250): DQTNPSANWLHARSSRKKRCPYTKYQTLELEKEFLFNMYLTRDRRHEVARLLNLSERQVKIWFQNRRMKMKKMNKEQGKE
# SIX6 [12] = target: T9, SIX6 (Homo sapiens, UniProt O95475 114-200, T139Q)
# T9 sequence: T1 sequence with T26Q, I54L
# HOXB4 [13] = target: HOXB4 (Homo sapiens, UniProt P17483 148-234, V174I)
# HOXB4 (Homo sapiens, UniProt P17483 148-234, V174I), sequence (P17483 148-234 V174I): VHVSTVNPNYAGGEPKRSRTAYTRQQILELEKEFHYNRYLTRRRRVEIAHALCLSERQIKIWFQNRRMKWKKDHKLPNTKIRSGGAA
# SIX6 [14] = target: T10, SIX6 (Homo sapiens, UniProt O95475 114-200, T165A)
# T10 sequence: T1 sequence with T52A, I54L
# SIX6 [15] = target: T11, SIX6 (Homo sapiens, UniProt O95475 114-200, L167V)
# T11 sequence: T1 sequence with I54V
# SIX6 [16] = target: T12, SIX6 (Homo sapiens, UniProt O95475 114-200)
# T12 sequence: T1 sequence with I54L
# SIX6 [17] = target: T13, SIX6 (Homo sapiens, UniProt O95475 114-200, T165I)
# T13 sequence: T1 sequence with T52I, I54L
# HOXB9 [18] = target: HOXB9 (Homo sapiens, UniProt P17482 171-250, R186Q)
# HOXB9 (Homo sapiens, UniProt P17482 171-250, R186Q), sequence (P17482 171-250 R186Q): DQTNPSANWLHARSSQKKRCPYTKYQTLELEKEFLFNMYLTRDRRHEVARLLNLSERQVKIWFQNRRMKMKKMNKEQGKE
# VENTX [19] = target: T14, VENTX (Homo sapiens, UniProt O95231 78-163, R121Q)
# T14 sequence: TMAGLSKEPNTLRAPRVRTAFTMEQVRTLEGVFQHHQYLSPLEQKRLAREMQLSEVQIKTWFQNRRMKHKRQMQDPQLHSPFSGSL
# HOXC9 [20] = target: HOXC9 (Homo sapiens, UniProt P31274 178-260, K195R)
# HOXC9 (Homo sapiens, UniProt P31274 178-260, K195R), sequence (P31274 178-260 K195R): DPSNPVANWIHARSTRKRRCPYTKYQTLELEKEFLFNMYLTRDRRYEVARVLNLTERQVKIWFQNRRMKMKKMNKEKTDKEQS
# VENTX [21] = target: T15, VENTX (Homo sapiens, UniProt O95231 78-163)
# T15 sequence: T14 sequence with Q44R
# VENTX [22] = target: T16, VENTX (Homo sapiens, UniProt O95231 78-163, Y115F)
# T16 sequence: T14 sequence with Y38F, Q44R
# NKX2-6 = target: T17, NKX2-6 (Homo sapiens, UniProt A6NCS4 118-204, R150C)
# T17 sequence: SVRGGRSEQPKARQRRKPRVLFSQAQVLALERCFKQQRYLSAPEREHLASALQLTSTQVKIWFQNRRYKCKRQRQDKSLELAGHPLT
# HOXC9 [23] = target: HOXC9 (Homo sapiens, UniProt P31274 178-260)
# HOXC9 (Homo sapiens, UniProt P31274 178-260), sequence (P31274 178-260): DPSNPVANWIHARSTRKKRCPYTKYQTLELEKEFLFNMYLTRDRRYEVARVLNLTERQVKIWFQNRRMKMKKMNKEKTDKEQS
# HOXD13 [24] = target: HOXD13 (Homo sapiens, UniProt P35453 263-343, T313R)
# HOXD13 (Homo sapiens, UniProt P35453 263-343, T313R), sequence (P35453 263-343 T313R): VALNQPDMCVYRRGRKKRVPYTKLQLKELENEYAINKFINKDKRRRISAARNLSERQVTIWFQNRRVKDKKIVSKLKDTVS
# HOXC9 [25] = target: HOXC9 (Homo sapiens, UniProt P31274 178-260, R193K)
# HOXC9 (Homo sapiens, UniProt P31274 178-260, R193K), sequence (P31274 178-260 R193K): as the sequence (P31274 178-260) above, with R16K counted along it
# HOXD13 [26] = target: HOXD13 (Homo sapiens, UniProt P35453 263-343)
# HOXD13 (Homo sapiens, UniProt P35453 263-343), sequence (P35453 263-343): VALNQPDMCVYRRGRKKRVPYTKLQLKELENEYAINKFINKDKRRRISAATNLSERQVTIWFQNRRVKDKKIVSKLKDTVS
# HOXD13 [27] = target: HOXD13 (Homo sapiens, UniProt P35453 263-343, T313A)
# HOXD13 (Homo sapiens, UniProt P35453 263-343, T313A), sequence (P35453 263-343 T313A): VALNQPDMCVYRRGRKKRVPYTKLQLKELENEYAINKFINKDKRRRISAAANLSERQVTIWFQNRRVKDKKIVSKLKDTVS
# HOXC9 [28] = target: HOXC9 (Homo sapiens, UniProt P31274 178-260, R222W)
# HOXC9 (Homo sapiens, UniProt P31274 178-260, R222W), sequence (P31274 178-260 R222W): as the sequence (P31274 178-260) above, with R45W counted along it
# ALX4 [29] = target: ALX4 (Homo sapiens, UniProt Q9H161 200-286)
# ALX4 (Homo sapiens, UniProt Q9H161 200-286), sequence (Q9H161 200-286): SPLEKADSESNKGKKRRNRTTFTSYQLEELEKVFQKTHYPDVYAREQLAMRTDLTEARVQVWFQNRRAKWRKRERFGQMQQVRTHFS
# ALX4 [30] = target: ALX4 (Homo sapiens, UniProt Q9H161 200-286, Q225E)
# ALX4 (Homo sapiens, UniProt Q9H161 200-286, Q225E), sequence (Q9H161 200-286 Q225E): as the sequence (Q9H161 200-286) above, with Q26E counted along it
# MSX2 [31] = target: MSX2 (Homo sapiens, UniProt P35548 130-214, R199I)
# MSX2 (Homo sapiens, UniProt P35548 130-214, R199I), sequence (P35548 130-214 R199I): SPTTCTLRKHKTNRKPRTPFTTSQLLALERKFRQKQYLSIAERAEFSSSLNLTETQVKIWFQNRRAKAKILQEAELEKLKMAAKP
# ALX3 [32] = target: ALX3 (Homo sapiens, UniProt O95076 139-225, N203Q)
# ALX3 (Homo sapiens, UniProt O95076 139-225, N203Q), sequence (O95076 139-225 N203Q): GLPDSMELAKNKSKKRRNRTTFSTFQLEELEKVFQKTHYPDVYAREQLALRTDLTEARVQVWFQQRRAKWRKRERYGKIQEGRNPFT
# MSX2 [33] = target: MSX2 (Homo sapiens, UniProt P35548 130-214)
# MSX2 (Homo sapiens, UniProt P35548 130-214), sequence (P35548 130-214): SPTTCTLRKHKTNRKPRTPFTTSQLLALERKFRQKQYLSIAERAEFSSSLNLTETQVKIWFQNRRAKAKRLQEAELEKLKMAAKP
# ALX3 [34] = target: ALX3 (Homo sapiens, UniProt O95076 139-225)
# ALX3 (Homo sapiens, UniProt O95076 139-225), sequence (O95076 139-225): as the sequence (O95076 139-225 N203Q) above, with Q65N counted along it
# VAX1 [35] = target: VAX1 (Homo sapiens, UniProt Q5SQQ9 86-172)
# VAX1 (Homo sapiens, UniProt Q5SQQ9 86-172), sequence (Q5SQQ9 86-172): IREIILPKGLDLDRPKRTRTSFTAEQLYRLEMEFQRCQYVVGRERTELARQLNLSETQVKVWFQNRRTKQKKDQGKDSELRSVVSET
# ALX3 [36] = target: ALX3 (Homo sapiens, UniProt O95076 139-225, L168Q)
# ALX3 (Homo sapiens, UniProt O95076 139-225, L168Q), sequence (O95076 139-225 L168Q): as the sequence (O95076 139-225 N203Q) above, with L30Q, Q65N counted along it
# ALX3 [37] = target: ALX3 (Homo sapiens, UniProt O95076 139-225, L168V)
# ALX3 (Homo sapiens, UniProt O95076 139-225, L168V), sequence (O95076 139-225 L168V): as the sequence (O95076 139-225 N203Q) above, with L30V, Q65N counted along it
# MSX2 [38] = target: MSX2 (Homo sapiens, UniProt P35548 130-214, F161Y)
# MSX2 (Homo sapiens, UniProt P35548 130-214, F161Y), sequence (P35548 130-214 F161Y): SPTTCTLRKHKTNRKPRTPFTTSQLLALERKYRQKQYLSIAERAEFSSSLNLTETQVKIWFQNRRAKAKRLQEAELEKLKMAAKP
# VAX1 [39] = target: VAX1 (Homo sapiens, UniProt Q5SQQ9 86-172, T142I)
# VAX1 (Homo sapiens, UniProt Q5SQQ9 86-172, T142I), sequence (Q5SQQ9 86-172 T142I): as the sequence (Q5SQQ9 86-172) above, with T57I counted along it
# ALX3 [40] = target: ALX3 (Homo sapiens, UniProt O95076 139-225, N203S)
# ALX3 (Homo sapiens, UniProt O95076 139-225, N203S), sequence (O95076 139-225 N203S): as the sequence (O95076 139-225 N203Q) above, with Q65S counted along it
# VAX1 [41] = target: VAX1 (Homo sapiens, UniProt Q5SQQ9 86-172, K157R)
# VAX1 (Homo sapiens, UniProt Q5SQQ9 86-172, K157R), sequence (Q5SQQ9 86-172 K157R): as the sequence (Q5SQQ9 86-172) above, with K72R counted along it
# ALX1 [42] = target: ALX1 (Homo sapiens, UniProt Q15699 118-204, L144V)
# ALX1 (Homo sapiens, UniProt Q15699 118-204, L144V), sequence (Q15699 118-204 L144V): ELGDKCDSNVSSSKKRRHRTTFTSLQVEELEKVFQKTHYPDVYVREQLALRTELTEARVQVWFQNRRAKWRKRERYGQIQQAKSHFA
# ALX1 [43] = target: ALX1 (Homo sapiens, UniProt Q15699 118-204, L144R)
# ALX1 (Homo sapiens, UniProt Q15699 118-204, L144R), sequence (Q15699 118-204 L144R): as the sequence (Q15699 118-204 L144V) above, with V27R counted along it
# ALX1 [44] = target: ALX1 (Homo sapiens, UniProt Q15699 118-204)
# ALX1 (Homo sapiens, UniProt Q15699 118-204), sequence (Q15699 118-204): as the sequence (Q15699 118-204 L144V) above, with V27L counted along it
# HOXB4 (Homo sapiens, UniProt P17483 148-234), sequence (P17483 148-234): as the sequence (P17483 148-234 V174I) above, with I27V counted along it
# HOXB9 (Homo sapiens, UniProt P17482 171-250, T197M), sequence (P17482 171-250 T197M): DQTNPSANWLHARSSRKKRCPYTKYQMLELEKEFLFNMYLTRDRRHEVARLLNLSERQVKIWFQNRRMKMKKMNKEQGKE
sequence,measurement,setting,value
GGCCCCCC,binding signal,HOXB4 [1],"7.99 upbm affinity estimate (log intensity, higher = more binding, comparable within an allelic series)"
same,binding signal,HOXB9 [2],"8.33 upbm affinity estimate (log intensity, higher = more binding, comparable within an allelic series)"
same,binding signal,SIX6 [3],"8.65 upbm affinity estimate (log intensity, higher = more binding, comparable within an allelic series)"
same,binding signal,SIX6 [4],"8.57 upbm affinity estimate (log intensity, higher = more binding, comparable within an allelic series)"
same,binding signal,SIX6 [5],"8.65 upbm affinity estimate (log intensity, higher = more binding, comparable within an allelic series)"
same,binding signal,SIX6 [6],"8.56 upbm affinity estimate (log intensity, higher = more binding, comparable within an allelic series)"
same,binding signal,SIX6 [7],"8.73 upbm affinity estimate (log intensity, higher = more binding, comparable within an allelic series)"
same,binding signal,SIX6 [8],"8.77 upbm affinity estimate (log intensity, higher = more binding, comparable within an allelic series)"
same,binding signal,SIX6 [9],"8.57 upbm affinity estimate (log intensity, higher = more binding, comparable within an allelic series)"
same,binding signal,SIX6 [10],"8.61 upbm affinity estimate (log intensity, higher = more binding, comparable within an allelic series)"
same,binding signal,HOXB9 [11],"8.39 upbm affinity estimate (log intensity, higher = more binding, comparable within an allelic series)"
same,binding signal,SIX6 [12],"8.85 upbm affinity estimate (log intensity, higher = more binding, comparable within an allelic series)"
same,binding signal,HOXB4 [13],"7.93 upbm affinity estimate (log intensity, higher = more binding, comparable within an allelic series)"
same,binding signal,SIX6 [14],"8.73 upbm affinity estimate (log intensity, higher = more binding, comparable within an allelic series)"
same,binding signal,SIX6 [15],"8.56 upbm affinity estimate (log intensity, higher = more binding, comparable within an allelic series)"
same,binding signal,SIX6 [16],"8.69 upbm affinity estimate (log intensity, higher = more binding, comparable within an allelic series)"
same,binding signal,SIX6 [17],"8.78 upbm affinity estimate (log intensity, higher = more binding, comparable within an allelic series)"
same,binding signal,HOXB9 [18],"8.36 upbm affinity estimate (log intensity, higher = more binding, comparable within an allelic series)"
CGGGCTAG,binding signal,HOXB4 [1],"7.46 upbm affinity estimate (log intensity, higher = more binding, comparable within an allelic series)"
same,binding signal,VENTX [19],"7.92 upbm affinity estimate (log intensity, higher = more binding, comparable within an allelic series)"
same,binding signal,HOXC9 [20],"9.53 upbm affinity estimate (log intensity, higher = more binding, comparable within an allelic series)"
same,binding signal,VENTX [21],"7.75 upbm affinity estimate (log intensity, higher = more binding, comparable within an allelic series)"
same,binding signal,VENTX [22],"7.71 upbm affinity estimate (log intensity, higher = more binding, comparable within an allelic series)"
same,binding signal,HOXB4 [13],"7.53 upbm affinity estimate (log intensity, higher = more binding, comparable within an allelic series)"
same,binding signal,NKX2-6,"9.48 upbm affinity estimate (log intensity, higher = more binding, comparable within an allelic series)"
same,binding signal,HOXC9 [23],"9.6 upbm affinity estimate (log intensity, higher = more binding, comparable within an allelic series)"
same,binding signal,HOXD13 [24],"9.56 upbm affinity estimate (log intensity, higher = more binding, comparable within an allelic series)"
same,binding signal,HOXC9 [25],"9.51 upbm affinity estimate (log intensity, higher = more binding, comparable within an allelic series)"
same,binding signal,HOXD13 [26],"9.47 upbm affinity estimate (log intensity, higher = more binding, comparable within an allelic series)"
same,binding signal,HOXD13 [27],"9.73 upbm affinity estimate (log intensity, higher = more binding, comparable within an allelic series)"
same,binding signal,HOXC9 [28],"9.67 upbm affinity estimate (log intensity, higher = more binding, comparable within an allelic series)"
GCTCGTTA,binding signal,HOXB4 [1],"11.4 upbm affinity estimate (log intensity, higher = more binding, comparable within an allelic series)"
same,binding signal,VENTX [19],"10.1 upbm affinity estimate (log intensity, higher = more binding, comparable within an allelic series)"
same,binding signal,HOXB4 [13],"11.6 upbm affinity estimate (log intensity, higher = more binding, comparable within an allelic series)"
GGAGCTCC,binding signal,HOXB4 [1],"7.69 upbm affinity estimate (log intensity, higher = more binding, comparable within an allelic series)"
same,binding signal,HOXB9 [2],"8.62 upbm affinity estimate (log intensity, higher = more binding, comparable within an allelic series)"
same,binding signal,ALX4 [29],"7.72 upbm affinity estimate (log intensity, higher = more binding, comparable within an allelic series)"
same,binding signal,ALX4 [30],"7.79 upbm affinity estimate (log intensity, higher = more binding, comparable within an allelic series)"
same,binding signal,HOXB9 [11],"8.6 upbm affinity estimate (log intensity, higher = more binding, comparable within an allelic series)"
same,binding signal,HOXB4 [13],"7.37 upbm affinity estimate (log intensity, higher = more binding, comparable within an allelic series)"
same,binding signal,MSX2 [31],"9.52 upbm affinity estimate (log intensity, higher = more binding, comparable within an allelic series)"
same,binding signal,ALX3 [32],"7.68 upbm affinity estimate (log intensity, higher = more binding, comparable within an allelic series)"
same,binding signal,MSX2 [33],"9.28 upbm affinity estimate (log intensity, higher = more binding, comparable within an allelic series)"
same,binding signal,ALX3 [34],"7.41 upbm affinity estimate (log intensity, higher = more binding, comparable within an allelic series)"
same,binding signal,VAX1 [35],"7.36 upbm affinity estimate (log intensity, higher = more binding, comparable within an allelic series)"
same,binding signal,ALX3 [36],"7.7 upbm affinity estimate (log intensity, higher = more binding, comparable within an allelic series)"
same,binding signal,HOXB9 [18],"8.62 upbm affinity estimate (log intensity, higher = more binding, comparable within an allelic series)"
same,binding signal,ALX3 [37],"7.63 upbm affinity estimate (log intensity, higher = more binding, comparable within an allelic series)"
same,binding signal,MSX2 [38],"9.3 upbm affinity estimate (log intensity, higher = more binding, comparable within an allelic series)"
same,binding signal,VAX1 [39],"7.59 upbm affinity estimate (log intensity, higher = more binding, comparable within an allelic series)"
same,binding signal,ALX3 [40],"7.63 upbm affinity estimate (log intensity, higher = more binding, comparable within an allelic series)"
same,binding signal,VAX1 [41],"7.58 upbm affinity estimate (log intensity, higher = more binding, comparable within an allelic series)"
GCGCAGCC,binding signal,HOXB4 [1],"7.53 upbm affinity estimate (log intensity, higher = more binding, comparable within an allelic series)"
same,binding signal,SIX6 [3],"8.75 upbm affinity estimate (log intensity, higher = more binding, comparable within an allelic series)"
same,binding signal,SIX6 [4],"8.82 upbm affinity estimate (log intensity, higher = more binding, comparable within an allelic series)"
same,binding signal,SIX6 [5],"8.75 upbm affinity estimate (log intensity, higher = more binding, comparable within an allelic series)"
same,binding signal,SIX6 [6],"8.87 upbm affinity estimate (log intensity, higher = more binding, comparable within an allelic series)"
same,binding signal,SIX6 [7],"8.77 upbm affinity estimate (log intensity, higher = more binding, comparable within an allelic series)"
same,binding signal,SIX6 [8],"8.72 upbm affinity estimate (log intensity, higher = more binding, comparable within an allelic series)"
same,binding signal,SIX6 [9],"8.74 upbm affinity estimate (log intensity, higher = more binding, comparable within an allelic series)"
same,binding signal,SIX6 [10],"8.7 upbm affinity estimate (log intensity, higher = more binding, comparable within an allelic series)"
same,binding signal,SIX6 [12],"8.82 upbm affinity estimate (log intensity, higher = more binding, comparable within an allelic series)"
same,binding signal,HOXB4 [13],"7.57 upbm affinity estimate (log intensity, higher = more binding, comparable within an allelic series)"
same,binding signal,ALX1 [42],"6.42 upbm affinity estimate (log intensity, higher = more binding, comparable within an allelic series)"
same,binding signal,SIX6 [14],"8.78 upbm affinity estimate (log intensity, higher = more binding, comparable within an allelic series)"
same,binding signal,ALX1 [43],"6.45 upbm affinity estimate (log intensity, higher = more binding, comparable within an allelic series)"
same,binding signal,SIX6 [15],"8.72 upbm affinity estimate (log intensity, higher = more binding, comparable within an allelic series)"
same,binding signal,SIX6 [16],"8.73 upbm affinity estimate (log intensity, higher = more binding, comparable within an allelic series)"
same,binding signal,SIX6 [17],"8.7 upbm affinity estimate (log intensity, higher = more binding, comparable within an allelic series)"
same,binding signal,ALX1 [44],"6.41 upbm affinity estimate (log intensity, higher = more binding, comparable within an allelic series)"
